Measurements: PubChem BioAssay (NCI)
About 83,000 compounds went through this panel and 20% of them were active in at least one assay; those are over-represented in the sample as a whole.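 The endpoint reported here, percent growth, reads 100 for growth as untreated, 0 for no net growth and -100 for all cells dead.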 Unmarked numbers belong to inactive results. Calls of active or inactive are those of the source. Rule for the calls: active = growth percent below 10; inactive = the rest.

What follows are compounds tested on MCF7 breast (assay: NCI-60 one-dose screen, 48 h (100 = growth as untreated, 0 = no growth, -100 = all killed)). Conditions: 10 µM unless noted.

**Q.** For `COc1ccc(C2C3CCc4ccccc4C3=NN2C(=O)c2cc(OC)c(OC)c(OC)c2)cc1O` (stereo not given), which growth is on record?
**A.** 95.8%

**Q.** `CCOC(=O)c1ccc(NC(=O)NC2=NCCS2)cc1` was tested. Which growth did it give?
**A.** 33.4%

**Q.** For `CC(C)COC(=O)NC(C)(C)C`, which growth is on record?
**A.** 90.8%

**Q.** How did the growth turn out when `Cn1c(=O)c2[nH]c(Cc3ccc4c(c3)OCO4)nc2n(C)c1=O` was run?
**A.** 97.7%

**Q.** How did the growth turn out when `Nc1nc(N)c2c(n1)NC(c1sc(Cl)nc1Cl)CC(c1ccc3c(c1)OCO3)=N2` (stereo not given) was run?
**A.** 26.2%

**Q.** `Cc1ccccc1N1C(c2ccccc2)=NNC12C=CC(=O)c1c(O)cccc12` (stereo not given) was tested. Which growth did it give?
**A.** 73.5%

**Q.** How did the growth turn out when `Nc1nc(N)c2c(n1)NC(c1sc(Cl)nc1Cl)CC(c1ccccc1)=N2` (stereo not given) was run?
**A.** 31.3%

**Q.** How did the growth turn out when `C=C1NC(=O)C(C(C)CC)NC(=O)C2CSCC(NC(=O)CCC(=O)O)C(=O)NC(Cc3ccccc3)C(=O)NC(C)C(=O)NC(CC(C)CC)C(=O)NC(C(=O)NC(Cc3ccccc3)C(=O)N3CCCC3C(=O)N2)C(C)OC(=O)C(CO)NC(=O)C(C(O)COC)N(C)C(=O)C(C(C)C)NC(=O)C(CC(C)CC)NC1=O` (stereo not given) was run?
**A.** 16.9% [6 µM]

**Q.** For `Cc1nc2c(-c3cnc(N)nc3)nc(N3CCOCC3)nc2n1C(C)C`, which growth is on record?
**A.** 9.9% (active)

**Q.** `C=CC[C@]1(O)CC[C@H]2[C@@H]3CCc4cc(O)ccc4[C@H]3CC[C@@]21C` was tested. Which growth did it give?
**A.** 116%

**Q.** Which growth does the source give for `COS(=O)(=O)CCN(CCOS(C)(=O)=O)S(C)(=O)=O` here?
**A.** 96%

**Q.** With `Cc1nc2ccc(Nc3nc(NCCN4CCOCC4)nc(Nc4ccc(F)cc4)n3)cc2n1Cc1ccccc1` as the compound, how does the growth read?
**A.** 33.6%

**Q.** `COC1CC(N)C2OC(c3ccccc3)OCC2O1` (stereo not given) was tested. Which growth did it give?
**A.** 92.7%

**Q.** How did the growth turn out when `COc1ccc2[nH]cc(C(c3ccc(Cl)cc3)N3CCCC3)c2c1` (stereo not given) was run?
**A.** 89.3%

**Q.** With `CCOP(=O)(O)OP(=O)(O)OCC` as the compound, how does the growth read?
**A.** 94.1%

**Q.** Which growth does the source give for `COc1cccc(/C=N/N=C(N)N)c1` here?
**A.** 100%

**Q.** Which growth does the source give for `COc1ccc(C2CC(c3ccc(Nc4ccnc5cc(Cl)ccc45)cc3)=NN2c2ccccc2)cc1` (stereo not given) here?
**A.** 81.9%

**Q.** Which growth does the source give for `CC1=C(O)C(=O)C(c2c(C)cc(C)c(Br)c2C)=C(O)C1=O` here?
**A.** 56.5%

**Q.** `FC(F)(F)C1=NNC(c2ccc3ccccc3c2)=NN1` was tested. Which growth did it give?
**A.** 88.7%

**Q.** With `NC(N)=N/N=C\c1ccc(OCc2ccccc2)cc1` as the compound, how does the growth read?
**A.** 17.3%

**Q.** For `COc1ccc(NC(=O)C2c3ccccc3C(=O)N(CC(C)C)C2c2cccs2)cc1` (stereo not given), which growth is on record?
**A.** 82.3%

**Q.** With `NC(N)=N/N=C\c1cccc(OCc2ccccc2)c1` as the compound, how does the growth read?
**A.** 47.2%

**Q.** `CS(=O)(=O)Nc1cc(-c2cc3ncc(C#N)c(Nc4ccc(Oc5ccccc5)c(Cl)c4)c3s2)cnc1Cl` was tested. Which growth did it give?
**A.** 26.5%

**Q.** `Cc1ccc(NC(=O)c2nc(S(C)(=O)=O)oc2-c2ccc(F)cc2)cc1Nc1ccc2ncn(C)c(=O)c2c1` was tested. Which growth did it give?
**A.** 52.5%

**Q.** How did the growth turn out when `CC(=O)[C@H]1CC[C@H]2[C@@H]3CC[C@H]4CC=CC[C@]4(C)[C@H]3CC[C@]12C` was run?
**A.** 114%

**Q.** Which growth does the source give for `COc1cccc(NC(=O)[C@H](C(C)C)n2c(=O)[nH]c3ccccc3c2=O)c1` here?
**A.** 98.2%

**Q.** How did the growth turn out when `CC(C)N1CCN(c2ccncc2S(=O)(=O)N2CCN(C)CC2)CC1` was run?
**A.** 94.1%

**Q.** Which growth does the source give for `[O-]/[N+](=C\c1ccccc1)CC1(O)CCCCC1` here?
**A.** 92.7%

**Q.** For `CCc1ccc(-c2ccc(NC3CCCCCC3)nn2)cc1S(N)(=O)=O`, which growth is on record?
**A.** 95.2%

**Q.** `C[C@@H]1C[C@H](N)C[C@H](c2ccncc2NC(=O)c2ccc(F)c(-c3c(F)cccc3F)n2)C1` was tested. Which growth did it give?
**A.** 40.2%

**Q.** How did the growth turn out when `COC(=O)C(CCC(=O)CCl)N1C(=O)c2ccccc2C1=O` (stereo not given) was run?
**A.** 26.2%

**Q.** With `CCCCCCCCCCCCCCC(C(=O)OCC)C(=O)OCC` as the compound, how does the growth read?
**A.** 98.5%

**Q.** Which growth does the source give for `O=C(Nc1ccc2[nH]c3ccccc3c2c1)c1ccccc1Cl` here?
**A.** 21.8%

**Q.** Which growth does the source give for `CN(C)c1ccc(/C=C(\C#N)c2nc3ccccc3n2C)cc1` here?
**A.** 17.9%

**Q.** Which growth does the source give for `O=C(CS)OCC(COC(=O)CS)(COC(=O)CS)COC(=O)CS` here?
**A.** 75.9%

**Q.** For `C#CC[C@@H]1C[C@]2(C)[C@H]3CC=C4[C@H]5[C@@H](C)[C@H](C)CC[C@]5(C(=O)NCCCCN)CC[C@@]4(C)[C@]3(C)CC[C@H]2C(C)(C)[C@H]1OC(C)=O`, which growth is on record?
**A.** 12.2%

**Q.** For `CC(=O)N1N=C(c2ccc(C)cc2)CC1c1cn(-c2ccccc2)nc1-c1cccc(Nc2ccnc3cc(Cl)ccc23)c1` (stereo not given), which growth is on record?
**A.** 24.8%

**Q.** `CCN(CC)CCC(CNc1ccnc2cc(Cl)ccc12)c1ccc(O)cc1` (stereo not given) was tested. Which growth did it give?
**A.** 113%

**Q.** `CNC(=O)c1ccccc1Sc1ccc2c(/C=C/c3ccccn3)n[nH]c2c1` was tested. Which growth did it give?
**A.** 35.2%

Each compound was assayed on HCT-116 colon in the same assay as above. Conditions: 10 µM unless noted.

**Q.** How did the growth turn out when `COc1ccc(C2C3CCc4ccccc4C3=NN2C(=O)c2cc(OC)c(OC)c(OC)c2)cc1O` (stereo not given) was run?
**A.** 104%

**Q.** `CCOC(=O)c1ccc(NC(=O)NC2=NCCS2)cc1` was tested. Which growth did it give?
**A.** 93%

**Q.** How did the growth turn out when `CC(C)COC(=O)NC(C)(C)C` was run?
**A.** 105%

**Q.** With `Cn1c(=O)c2[nH]c(Cc3ccc4c(c3)OCO4)nc2n(C)c1=O` as the compound, how does the growth read?
**A.** 105%

**Q.** For `Nc1nc(N)c2c(n1)NC(c1sc(Cl)nc1Cl)CC(c1ccc3c(c1)OCO3)=N2` (stereo not given), which growth is on record?
**A.** 20.1%

**Q.** Which growth does the source give for `Cc1ccccc1N1C(c2ccccc2)=NNC12C=CC(=O)c1c(O)cccc12` (stereo not given) here?
**A.** 66.5%

**Q.** For `Nc1nc(N)c2c(n1)NC(c1sc(Cl)nc1Cl)CC(c1ccccc1)=N2` (stereo not given), which growth is on record?
**A.** 21.4%

**Q.** `C=C1NC(=O)C(C(C)CC)NC(=O)C2CSCC(NC(=O)CCC(=O)O)C(=O)NC(Cc3ccccc3)C(=O)NC(C)C(=O)NC(CC(C)CC)C(=O)NC(C(=O)NC(Cc3ccccc3)C(=O)N3CCCC3C(=O)N2)C(C)OC(=O)C(CO)NC(=O)C(C(O)COC)N(C)C(=O)C(C(C)C)NC(=O)C(CC(C)CC)NC1=O` (stereo not given) was tested. Which growth did it give?
**A.** 6.69% [6 µM] (active)

**Q.** `Cc1nc2c(-c3cnc(N)nc3)nc(N3CCOCC3)nc2n1C(C)C` was tested. Which growth did it give?
**A.** 17.2%

**Q.** Which growth does the source give for `C=CC[C@]1(O)CC[C@H]2[C@@H]3CCc4cc(O)ccc4[C@H]3CC[C@@]21C` here?
**A.** 93%

**Q.** `Cc1nc2ccc(Nc3nc(NCCN4CCOCC4)nc(Nc4ccc(F)cc4)n3)cc2n1Cc1ccccc1` was tested. Which growth did it give?
**A.** 27.9%

**Q.** Which growth does the source give for `COC1CC(N)C2OC(c3ccccc3)OCC2O1` (stereo not given) here?
**A.** 102%

**Q.** `CCOP(=O)(O)OP(=O)(O)OCC` was tested. Which growth did it give?
**A.** 106%

**Q.** With `COc1cccc(/C=N/N=C(N)N)c1` as the compound, how does the growth read?
**A.** 99.9%

**Q.** Which growth does the source give for `COc1ccc(C2CC(c3ccc(Nc4ccnc5cc(Cl)ccc45)cc3)=NN2c2ccccc2)cc1` (stereo not given) here?
**A.** 72.4%

**Q.** With `CC1=C(O)C(=O)C(c2c(C)cc(C)c(Br)c2C)=C(O)C1=O` as the compound, how does the growth read?
**A.** 54.4%

**Q.** For `FC(F)(F)C1=NNC(c2ccc3ccccc3c2)=NN1`, which growth is on record?
**A.** 100%

**Q.** For `NC(N)=N/N=C\c1ccc(OCc2ccccc2)cc1`, which growth is on record?
**A.** 61%

**Q.** Which growth does the source give for `COc1ccc(NC(=O)C2c3ccccc3C(=O)N(CC(C)C)C2c2cccs2)cc1` (stereo not given) here?
**A.** 93.3%

**Q.** `NC(N)=N/N=C\c1cccc(OCc2ccccc2)c1` was tested. Which growth did it give?
**A.** 41.9%

**Q.** For `CS(=O)(=O)Nc1cc(-c2cc3ncc(C#N)c(Nc4ccc(Oc5ccccc5)c(Cl)c4)c3s2)cnc1Cl`, which growth is on record?
**A.** 45.1%

**Q.** `Cc1ccc(NC(=O)c2nc(S(C)(=O)=O)oc2-c2ccc(F)cc2)cc1Nc1ccc2ncn(C)c(=O)c2c1` was tested. Which growth did it give?
**A.** -10.8% (active)

**Q.** How did the growth turn out when `CC(=O)[C@H]1CC[C@H]2[C@@H]3CC[C@H]4CC=CC[C@]4(C)[C@H]3CC[C@]12C` was run?
**A.** 84.8%

**Q.** Which growth does the source give for `COc1cccc(NC(=O)[C@H](C(C)C)n2c(=O)[nH]c3ccccc3c2=O)c1` here?
**A.** 113%

**Q.** For `CC(C)N1CCN(c2ccncc2S(=O)(=O)N2CCN(C)CC2)CC1`, which growth is on record?
**A.** 100%

**Q.** For `[O-]/[N+](=C\c1ccccc1)CC1(O)CCCCC1`, which growth is on record?
**A.** 117%

**Q.** How did the growth turn out when `CCc1ccc(-c2ccc(NC3CCCCCC3)nn2)cc1S(N)(=O)=O` was run?
**A.** 103%

**Q.** For `C[C@@H]1C[C@H](N)C[C@H](c2ccncc2NC(=O)c2ccc(F)c(-c3c(F)cccc3F)n2)C1`, which growth is on record?
**A.** 48.1%

**Q.** `COC(=O)C(CCC(=O)CCl)N1C(=O)c2ccccc2C1=O` (stereo not given) was tested. Which growth did it give?
**A.** 25%

**Q.** `CCCCCCCCCCCCCCC(C(=O)OCC)C(=O)OCC` was tested. Which growth did it give?
**A.** 109%

**Q.** With `O=C(Nc1ccc2[nH]c3ccccc3c2c1)c1ccccc1Cl` as the compound, how does the growth read?
**A.** 25.4%

**Q.** For `CN(C)c1ccc(/C=C(\C#N)c2nc3ccccc3n2C)cc1`, which growth is on record?
**A.** 33.2%

**Q.** With `O=C(CS)OCC(COC(=O)CS)(COC(=O)CS)COC(=O)CS` as the compound, how does the growth read?
**A.** 79.6%

**Q.** How did the growth turn out when `CC(=O)N1N=C(c2ccc(C)cc2)CC1c1cn(-c2ccccc2)nc1-c1cccc(Nc2ccnc3cc(Cl)ccc23)c1` (stereo not given) was run?
**A.** 6.87% (active)

**Q.** For `CCN(CC)CCC(CNc1ccnc2cc(Cl)ccc12)c1ccc(O)cc1` (stereo not given), which growth is on record?
**A.** 49.5%

**Q.** `CNC(=O)c1ccccc1Sc1ccc2c(/C=C/c3ccccn3)n[nH]c2c1` was tested. Which growth did it give?
**A.** 29.9%
